# Test results reported in PubChem BioAssay (Tox21).
# Inconclusive results are not listed. Entries that show only a call come without a potency. Some compounds were tested as several samples or in several runs, with calls that do not always agree. Activity calls are given as the source filed them. Unless noted, the call rests on the fitted dose curve; in most records, active means well fitted curve in the direction sought with a large enough effect in the repeat runs; inconclusive means weak or mixed curves; inactive means no such curve, though single readings can be large; an effect the other way counts as inactive or inconclusive.
# Assays:
# [1] = target: Aryl hydrocarbon receptor (Homo sapiens) (UniProt P35869); assay: qHTS assay to identify small molecule that activate the aryl hydrocarbon receptor (AhR) signaling pathway (AID 743085); further: nearly all actives have a fitted effect of over 15% in size; further: potency means the concentration at half of the fitted maximal effect;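 on activation: HG2L7.5c1 human HepG2 liver cells with stably integrated DRE-driven firefly reporter; series mostly up to about 70 µM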
# How it was run: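 A multiplexed format paired cell viability (CellTiter-Fluor fluorescence) with AhR-dependent luciferase output (ONE-Glo luminescence) in the same wells of HepG2 DRE-luc cells after 24 h compound exposure at 37C.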
# [2] = qHTS assay to identify small molecule that activate the aryl hydrocarbon receptor (AhR) signaling pathway - cell viability counter screen (AID 743086); further: nearly all actives have a fitted effect of over 45% in size; further: potency means the concentration at half of the fitted maximal effect
# How it was run: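 HepG2-AhR-luc (HG2L7.5c1) cells, 4000/well, were preincubated 5 h at 37C, exposed to compound in qHTS format for 24 hr at 37C, then given CellTiter-Fluor for 30 min; viability was read as fluorescence in the reporter wells.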
# [3] = target: Peroxisome proliferator-activated receptor gamma (Homo sapiens) (UniProt P37231); assay: qHTS assay to identify small molecule agonists of the peroxisome proliferator-activated receptor gamma (PPARg) signaling pathway (AID 743094; active means well fitted activation curve with a large enough effect in the signal ratio in the repeat runs, not every such curve was filed as active; the % refers to the signal ratio)
# How it was run: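 Cell-based bla reporter, HEK293H background, PPARg-driven UAS. Pre-incubation 5 h, 37C, 5% CO2. Compound 17 h, 37C. Substrate 1 h RT; fluorescence.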
# [4] = target: Peroxisome proliferator-activated receptor gamma (Homo sapiens) (UniProt P37231); assay: qHTS assay to identify small molecule antagonists of the peroxisome proliferator-activated receptor gamma (PPARg) signaling pathway (AID 743191; calls by dose curve; further: series mostly up to about 63 µM; nearly all actives have a fitted effect of over 30% in size)
# How it was run: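 GeneBLAzer PPARg UAS-bla HEK293H cells carrying a UAS-driven beta-lactamase reporter were plated at 3000 cells/well, preincubated 5 h at 37C, then given compound for 17 h at 37C; LiveBLAzer B/G FRET substrate was read after 1 h at room temperature.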
# [5] = qHTS assay to identify small molecule antagonists of the peroxisome proliferator-activated receptor gamma (PPARg) signaling pathway - cell viability counter screen (AID 743194); details: Potency: co-treated with 50 nM rosiglitazone; further: nearly all actives have a fitted effect of over 55% in size
# How it was run: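 PPARg-UAS-bla HEK293H cells were plated, rested 5 h at 37 C, then treated with compounds plus rosiglitazone (50 nM final) for 17 h at 37 C; viability was then read by CellTiter-Glo luminescence after 30 min at room temperature.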
# [6] = qHTS assay for small molecule agonists of the antioxidant response element (ARE) signaling pathway - cell viability counter screen (AID 743203; calls by dose curve; further: nearly all actives have a fitted effect of over 55% in size)
# How it was run: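 Measured in the same wells as the beta-lactamase ARE reporter, this read-out is CellTiter-Glo luminescence from HepG2 ARE-bla cells given compounds for 16 hrs.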
# [7] = qHTS assay for small molecule activators of the heat shock response signaling pathway - cell viability counter screen (AID 743209); further: nearly all actives have a fitted effect of over 50% in size
# How it was run: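 Same-well multiplex: after 2.5 h room-temperature incubation with LiveBLAzer B/G substrate and fluorescence reading, CellTiter-Glo reagent was added to HSE-bla HeLa cells that had received compound for 5 h at 37 C; luminescence read after 30 min.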
# [8] = qHTS assay for small molecule activators of the heat shock response signaling pathway (AID 743210; active means well fitted activation curve with a large enough effect in the signal ratio in the repeat runs, with a control signal flat, not every such curve was filed as active; the % refers to the signal ratio; further: potency means the concentration at half of the fitted maximal effect; on activation: series mostly up to about 63 µM)
# How it was run: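 Heat shock element–beta-lactamase HeLa reporter cells; qHTS with compounds for 5 h at 37 C; detection by FRET substrate fluorescence after 2.5 h at RT.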
# [9] = qHTS assay to identify small molecule agonists of the peroxisome proliferator-activated receptor delta (PPARd) signaling pathway - cell viability counter screen (AID 743211); further: nearly all actives have a fitted effect of over 55% in size
# How it was run: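 Tox21 library compounds, delivered in DMSO, were incubated 17 h with PPARd-bla HEK293H cells; cytotoxicity was taken from CellTiter-Glo luminescence read 30 min after reagent addition.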
# [10] = target: Peroxisome proliferator-activated receptor delta (Homo sapiens) (UniProt Q03181); assay: qHTS assay to identify small molecule agonists of the peroxisome proliferator-activated receptor delta (PPARd) signaling pathway (AID 743212; calls by dose curve)
# How it was run: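 Beta-lactamase reporter read by fluorescence (LiveBLAzer B/G FRET, 2 h, room temperature). Test agents, in DMSO, incubated at 37 C with PPARd-bla HEK293H cells.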
# [11] = qHTS assay to identify small molecule antagonists of the peroxisome proliferator-activated receptor delta (PPARd) signaling pathway - cell viability counter screen (AID 743213); further: nearly all actives have a fitted effect of over 50% in size
# How it was run: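 PPARd-bla HEK293H cells (3000/well) got compound plus 300 nM L165041 agonist for 17 h at 37 C. Viability in the same wells came from CellTiter-Glo luminescence after 30 min at room temperature.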
# [12] = qHTS assay to identify small molecule agonists of the farnesoid-X-receptor (FXR) signaling pathway - cell viability counter screen (AID 743218); further: nearly all actives have a fitted effect of over 45% in size
# How it was run: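 Readout: CellTiter-Glo luminescence, 30 min RT, multiplexed after the FXR-bla FRET reading. HEK 293T FXR-UAS-bla cells received compound 5 h post-plating and were incubated 16 h at 37 C.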
# [13] = qHTS assay to identify small molecule antagonists of the farnesoid-X-receptor (FXR) signaling pathway - cell viability counter screen (AID 743221; active means well fitted cell-killing curve with a large enough effect in the repeat runs, not every such curve was filed as active; further: nearly all actives have a fitted effect of over 50% in size)
# How it was run: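 Cytotoxicity is taken from ATP luminescence (CellTiter-Glo, 30 min, room temperature) in FXR-bla HEK 293T cells previously incubated 16 h at 37 C with compound and chenodeoxycholic acid at 50 uM final.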
# [14] = target: Vitamin D3 receptor (Homo sapiens) (UniProt P11473); assay: qHTS assay to identify small molecule agonists of the vitamin D receptor (VDR) signaling pathway (AID 743222; calls by dose curve)
# How it was run: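 Following 4 h attachment at 37C, VDR-bla cells (2,000 per well) received DMSO-dissolved compounds or controls. After 16 h incubation, LiveBLAzer B/G FRET substrate was added and fluorescence read 2 h later at room temperature.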
# [15] = target: Vitamin D3 receptor (Homo sapiens) (UniProt P11473); assay: qHTS assay to identify small molecule antagonists of the vitamin D receptor (VDR) signaling pathway (AID 743223; active means well fitted inhibition curve with a large enough effect in the signal ratio in the repeat runs, not every such curve was filed as active; the % refers to the signal ratio)
# How it was run: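 Quantitative HTS in VDR-bla reporter cells stimulated with 1alpha,25-dihydroxyvitamin D3, 3 nM final. Compound exposure 16 h, 37C, 5% CO2. Read-out: beta-lactamase FRET substrate fluorescence, 2 h RT.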
# [16] = qHTS assay to identify small molecule agonists of the vitamin D receptor (VDR) signaling pathway - cell viability counter screen (AID 743224); further: series mostly up to about 63 µM; nearly all actives have a fitted effect of over 50% in size
# How it was run: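 In parallel with the bla FRET readout, cytotoxicity toward VDR-bla cells after 16 h compound exposure was assessed by CellTiter-Glo, with luminescence recorded after a 30 min room-temperature incubation.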
# [17] = qHTS assay for small molecule agonists of the antioxidant response element (ARE) signaling pathway (AID 743202; active means well fitted activation curve with a large enough effect in the signal ratio in the repeat runs, not every such curve was filed as active; the % refers to the signal ratio)
# How it was run: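 Following a 16 h, 37 C exposure of reporter HepG2 cells (ARE-driven beta-lactamase, 2,000 cells/well) to compounds, FRET substrate was applied for 2 h at room temperature and fluorescence intensity recorded.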
# [18] = target: Peroxisome proliferator-activated receptor delta (Homo sapiens) (UniProt Q03181); assay: qHTS assay to identify small molecule antagonists of the peroxisome proliferator-activated receptor delta (PPARd) signaling pathway (AID 743215; active means well fitted inhibition curve with a large enough effect in the signal ratio in the repeat runs, not every such curve was filed as active; the % refers to the signal ratio;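 further: cells stimulated with agonist L165041 at 300 nM final during compound exposure; series mostly up to about 62 µM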)
# How it was run: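 Fluorescence from cleaved LiveBLAzer B/G FRET substrate (2 h, room temperature) reports PPARd-driven beta-lactamase in HEK293H UAS-bla cells. Cells had been treated 17 h at 37 C with compound plus 300 nM final L165041.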
# [19] = target: Bile acid receptor (Homo sapiens) (UniProt Q96RI1); assay: qHTS assay to identify small molecule antagonists of the farnesoid-X-receptor (FXR) signaling pathway (AID 743217; active means well fitted inhibition curve with a large enough effect in the signal ratio in the repeat runs, not every such curve was filed as active; the % refers to the signal ratio)
# How it was run: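 FRET fluorescence after 2 h room-temperature LiveBLAzer loading gives the readout. Prior step: FXR-bla HEK 293T cells, seeded and incubated 5 h, received test compounds plus 50 uM final CDCA for 16 h at 37 °C.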
# [20] = target: Bile acid receptor (Homo sapiens) (UniProt Q96RI1); assay: qHTS assay to identify small molecule agonists of the farnesoid-X-receptor (FXR) signaling pathway (AID 743220; active means well fitted activation curve with a large enough effect in the signal ratio in the repeat runs, not every such curve was filed as active; the % refers to the signal ratio)
# How it was run: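 FXR-UAS-bla HEK 293T cells carrying a UAS-driven beta-lactamase reporter were plated for 5 h at 37C/5% CO2, then exposed to DMSO-dissolved Tox21 10K compounds for 16 h at 37C. A LiveBLAzer B/G FRET substrate was loaded for 2 h at room temperature before fluorescence reading.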
# Sequence of Vitamin D3 receptor (Homo sapiens) (P11473 whole entry, looked up): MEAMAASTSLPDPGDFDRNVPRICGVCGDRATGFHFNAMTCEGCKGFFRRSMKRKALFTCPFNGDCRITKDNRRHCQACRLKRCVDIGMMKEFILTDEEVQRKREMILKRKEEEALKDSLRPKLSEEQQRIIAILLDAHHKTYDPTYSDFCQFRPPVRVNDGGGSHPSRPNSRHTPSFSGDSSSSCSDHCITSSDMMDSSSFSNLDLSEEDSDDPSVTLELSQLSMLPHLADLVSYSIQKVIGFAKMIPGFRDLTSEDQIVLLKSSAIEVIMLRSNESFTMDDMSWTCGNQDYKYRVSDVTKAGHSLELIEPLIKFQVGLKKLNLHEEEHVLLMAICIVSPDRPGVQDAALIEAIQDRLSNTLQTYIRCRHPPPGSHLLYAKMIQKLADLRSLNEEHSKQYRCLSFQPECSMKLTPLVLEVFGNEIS
# Sequence of Bile acid receptor (Homo sapiens) (Q96RI1 whole entry, looked up): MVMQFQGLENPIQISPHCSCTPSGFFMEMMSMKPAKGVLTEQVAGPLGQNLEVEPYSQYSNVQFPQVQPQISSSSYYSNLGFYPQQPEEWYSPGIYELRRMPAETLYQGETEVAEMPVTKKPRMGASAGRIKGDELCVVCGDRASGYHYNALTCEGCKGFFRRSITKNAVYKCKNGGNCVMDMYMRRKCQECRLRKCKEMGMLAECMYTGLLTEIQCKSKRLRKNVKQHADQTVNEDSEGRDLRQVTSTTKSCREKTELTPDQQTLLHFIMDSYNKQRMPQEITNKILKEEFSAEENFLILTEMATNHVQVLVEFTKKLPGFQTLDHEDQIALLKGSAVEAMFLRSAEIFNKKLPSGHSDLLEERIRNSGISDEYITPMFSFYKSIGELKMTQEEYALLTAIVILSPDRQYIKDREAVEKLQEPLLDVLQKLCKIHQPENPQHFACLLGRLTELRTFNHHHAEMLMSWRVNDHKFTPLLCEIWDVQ
# Sequence of Aryl hydrocarbon receptor (Homo sapiens) (P35869 whole entry, looked up): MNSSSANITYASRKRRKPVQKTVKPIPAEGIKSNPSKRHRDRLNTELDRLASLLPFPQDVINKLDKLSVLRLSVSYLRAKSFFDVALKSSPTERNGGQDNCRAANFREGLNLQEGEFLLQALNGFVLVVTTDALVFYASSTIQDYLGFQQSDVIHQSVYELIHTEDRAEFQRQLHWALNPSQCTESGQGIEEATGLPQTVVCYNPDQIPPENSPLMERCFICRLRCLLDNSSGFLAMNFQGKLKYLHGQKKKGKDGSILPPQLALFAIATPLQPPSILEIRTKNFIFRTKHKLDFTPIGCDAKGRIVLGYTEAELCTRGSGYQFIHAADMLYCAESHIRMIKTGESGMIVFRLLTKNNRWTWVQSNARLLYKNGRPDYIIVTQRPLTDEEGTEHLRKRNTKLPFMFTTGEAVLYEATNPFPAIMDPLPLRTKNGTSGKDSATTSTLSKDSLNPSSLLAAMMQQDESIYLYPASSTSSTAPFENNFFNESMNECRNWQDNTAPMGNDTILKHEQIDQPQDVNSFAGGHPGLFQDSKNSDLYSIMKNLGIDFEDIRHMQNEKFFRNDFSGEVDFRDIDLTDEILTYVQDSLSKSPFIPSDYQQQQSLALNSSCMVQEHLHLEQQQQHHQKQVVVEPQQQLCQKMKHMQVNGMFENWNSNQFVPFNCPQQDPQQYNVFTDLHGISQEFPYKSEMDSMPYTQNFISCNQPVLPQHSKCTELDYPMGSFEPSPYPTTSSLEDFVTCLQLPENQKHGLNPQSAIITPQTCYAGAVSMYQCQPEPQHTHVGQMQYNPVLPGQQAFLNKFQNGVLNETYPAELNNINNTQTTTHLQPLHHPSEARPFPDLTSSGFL
# Sequence of Peroxisome proliferator-activated receptor delta (Homo sapiens) (Q03181 whole entry, looked up): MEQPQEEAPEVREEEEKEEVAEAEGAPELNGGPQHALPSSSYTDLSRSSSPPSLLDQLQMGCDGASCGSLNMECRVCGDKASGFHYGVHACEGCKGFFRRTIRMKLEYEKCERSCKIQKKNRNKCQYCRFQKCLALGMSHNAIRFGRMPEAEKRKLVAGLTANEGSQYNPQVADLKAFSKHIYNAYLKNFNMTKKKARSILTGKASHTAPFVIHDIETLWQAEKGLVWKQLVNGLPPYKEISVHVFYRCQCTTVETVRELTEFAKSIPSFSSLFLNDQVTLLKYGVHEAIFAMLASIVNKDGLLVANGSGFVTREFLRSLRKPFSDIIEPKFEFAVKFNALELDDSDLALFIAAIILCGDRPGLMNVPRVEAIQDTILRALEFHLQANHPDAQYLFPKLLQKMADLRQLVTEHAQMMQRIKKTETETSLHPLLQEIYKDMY
# Sequence of Peroxisome proliferator-activated receptor gamma (Homo sapiens) (P37231 whole entry, looked up): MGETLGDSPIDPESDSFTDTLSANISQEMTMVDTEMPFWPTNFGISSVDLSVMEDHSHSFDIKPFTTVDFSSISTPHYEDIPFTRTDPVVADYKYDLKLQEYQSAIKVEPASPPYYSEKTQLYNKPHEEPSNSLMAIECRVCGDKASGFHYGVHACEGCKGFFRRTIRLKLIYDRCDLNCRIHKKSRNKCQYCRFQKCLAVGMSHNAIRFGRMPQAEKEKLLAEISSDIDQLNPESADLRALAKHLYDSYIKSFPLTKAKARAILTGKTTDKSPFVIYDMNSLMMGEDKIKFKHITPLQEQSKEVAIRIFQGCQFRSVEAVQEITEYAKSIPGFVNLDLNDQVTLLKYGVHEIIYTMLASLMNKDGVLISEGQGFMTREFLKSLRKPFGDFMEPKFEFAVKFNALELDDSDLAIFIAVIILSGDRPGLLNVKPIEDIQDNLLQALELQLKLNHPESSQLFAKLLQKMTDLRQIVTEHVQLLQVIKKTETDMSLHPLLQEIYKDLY
SMILES,Potency [1],Potency [2],outcome [3],Potency [4],Potency [5],Potency [6],Potency [7],Potency [8],Potency [9],outcome [10],Potency [11],Potency [12],Potency [13],outcome [14],outcome [15],Potency [16],Potency [17],Potency [18],outcome [19],outcome [20]
CN=CNc1ccc(C)cc1C,inactive,inactive,inactive,inactive,inactive,inactive,inactive,inactive,inactive,inactive,inactive,inactive,inactive,inactive,inactive,inactive,–,–,–,–
C[C@H]1CCCC(=O)CCC/C=C/c2cc(O)cc(O)c2C(=O)O1,inactive,37.1 µM (active) and inactive,inactive,inactive,–,inactive,–,12.7 µM (active),inactive,inactive,inactive,–,–,–,–,–,–,–,–,–
C/C=C/CC#N,inactive,inactive,inactive,–,inactive,inactive,inactive,inactive,inactive,inactive,inactive,inactive,inactive,–,–,inactive,inactive,–,–,–
CCN[C@@H](C)Cc1cccc(C(F)(F)F)c1,inactive,inactive,inactive,–,inactive,inactive,–,inactive,inactive,inactive,inactive,inactive,inactive,–,–,inactive,inactive,inactive,inactive,–
COc1ccc2c(C(=O)c3ccc(Cl)cc3)c(C)n(CC(=O)O)c2c1,33.5 µM (active),inactive,inactive,inactive,–,inactive,inactive,–,–,inactive,inactive,–,inactive,–,–,inactive,inactive,inactive,inactive,inactive
CCOC1Oc2ccc(OS(C)(=O)=O)cc2C1(C)C (configuration not stated),inactive,inactive,inactive,inactive,inactive,–,inactive,–,inactive,inactive,inactive,inactive,inactive,inactive,–,inactive,–,inactive,–,–
O=C(CCl)NCO,inactive,inactive,inactive,–,inactive,inactive,inactive,inactive,inactive,inactive,inactive,inactive,inactive,inactive,–,inactive,–,inactive,–,–
COP(=O)(OC)O/C(C)=C/C(=O)N(C)C,inactive,inactive,inactive,inactive,–,inactive,inactive,inactive,inactive,inactive,inactive,–,inactive,–,–,inactive,–,–,–,–
CCNc1nc(NCC)nc(SC)n1,inactive,inactive,inactive,inactive,–,inactive,inactive,inactive,inactive,–,–,inactive,inactive,–,inactive,inactive,–,–,–,–
CCN[C@@H](C)Cc1ccccc1,inactive,inactive,inactive,inactive,–,inactive,inactive,inactive,inactive,inactive,inactive,inactive,inactive,–,inactive,inactive,–,–,inactive,inactive
O=c1[nH]c2ccccc2o1,inactive,inactive,inactive,–,inactive,inactive,inactive,inactive,inactive,inactive,inactive,inactive,inactive,–,–,inactive,inactive,inactive,–,–
O=C(NC(=O)c1c(F)cccc1F)Nc1cc(Cl)c(F)c(Cl)c1F,inactive,inactive,inactive,–,inactive,inactive,inactive,inactive,inactive,inactive,inactive,inactive,inactive,inactive,inactive,inactive,–,inactive,–,–
CCOC(=O)C(Cl)Cc1cc(-n2nc(C)n(C(F)F)c2=O)c(F)cc1Cl (configuration not stated),inactive,inactive,inactive,inactive,inactive,inactive,inactive,inactive,inactive,inactive,inactive,–,–,inactive,inactive,inactive,–,–,–,–
CCCC[N+](=O)[O-],inactive,inactive,inactive,inactive,inactive,inactive,inactive,inactive,inactive,–,inactive,inactive,inactive,inactive,–,inactive,–,–,inactive,–
[P]#[In],inactive,inactive,inactive,inactive,–,inactive,inactive,inactive,inactive,inactive,inactive,inactive,inactive,–,–,inactive,–,inactive,–,–
CCOP(=S)(OCC)Oc1ccc(Cl)cc1Cl,19.3 µM (active),inactive,inactive,inactive,–,inactive,inactive,inactive,inactive,inactive,inactive,inactive,inactive,inactive,inactive,inactive,–,inactive,–,–
c1cncc([C@@H]2CCCCN2)c1,inactive,inactive,inactive,inactive,–,inactive,inactive,inactive,inactive,inactive,inactive,inactive,–,inactive,inactive,inactive,inactive,–,–,–
CCCN1CCC[C@@H]2Cc3[nH]ncc3C[C@H]21,9.44 µM (active),inactive,inactive,–,inactive,inactive,inactive,inactive,inactive,–,–,inactive,inactive,–,–,inactive,inactive,–,inactive,inactive
C=CC1(C)OC(=O)N(c2cc(Cl)cc(Cl)c2)C1=O (configuration not stated),inactive,–,inactive,inactive,inactive,inactive,inactive,inactive,inactive,inactive,inactive,inactive,inactive,–,inactive,–,inactive,–,inactive,inactive
CCCCCCC(=O)CCCCCC/C=C/C[C@@H](O)[C@H](O)[C@@](N)(CO)C(=O)O,inactive,inactive,inactive,–,inactive,inactive,inactive,inactive,inactive,inactive,inactive,–,inactive,inactive,inactive,inactive,–,inactive,–,–
